HTR2A ag = agonists of mouse serotonin 5-HT2A receptor (HTR2A). P35363. CHO-K1 mHTR2A beta-arrestin complementation, luminescence; percent of 30 µM serotonin response. activation, % at 7.6 µM. actives 0.66% (n = 360,000). AID 624169;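 active = activation above a run cutoff, the mean activation of all tested compounds plus 3 SD, cut at about 14% in these data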;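 note: 0% = plate median of compound wells and 100% = 30 µM serotonin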
TLR4-MyD88 BLA = inhibitors of human TLR4-MyD88 binding; HeLa CL3-4 TLR4/MyD88 BLA complementation, FRET ratio; inhibition, % at 8.4 µM; actives 0.18% (n = 200,000); in the data active = inhibition above about 25%;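 note: 0% = vehicle and 100% = reference inhibitor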
Target sequence (O00206 whole entry, looked up): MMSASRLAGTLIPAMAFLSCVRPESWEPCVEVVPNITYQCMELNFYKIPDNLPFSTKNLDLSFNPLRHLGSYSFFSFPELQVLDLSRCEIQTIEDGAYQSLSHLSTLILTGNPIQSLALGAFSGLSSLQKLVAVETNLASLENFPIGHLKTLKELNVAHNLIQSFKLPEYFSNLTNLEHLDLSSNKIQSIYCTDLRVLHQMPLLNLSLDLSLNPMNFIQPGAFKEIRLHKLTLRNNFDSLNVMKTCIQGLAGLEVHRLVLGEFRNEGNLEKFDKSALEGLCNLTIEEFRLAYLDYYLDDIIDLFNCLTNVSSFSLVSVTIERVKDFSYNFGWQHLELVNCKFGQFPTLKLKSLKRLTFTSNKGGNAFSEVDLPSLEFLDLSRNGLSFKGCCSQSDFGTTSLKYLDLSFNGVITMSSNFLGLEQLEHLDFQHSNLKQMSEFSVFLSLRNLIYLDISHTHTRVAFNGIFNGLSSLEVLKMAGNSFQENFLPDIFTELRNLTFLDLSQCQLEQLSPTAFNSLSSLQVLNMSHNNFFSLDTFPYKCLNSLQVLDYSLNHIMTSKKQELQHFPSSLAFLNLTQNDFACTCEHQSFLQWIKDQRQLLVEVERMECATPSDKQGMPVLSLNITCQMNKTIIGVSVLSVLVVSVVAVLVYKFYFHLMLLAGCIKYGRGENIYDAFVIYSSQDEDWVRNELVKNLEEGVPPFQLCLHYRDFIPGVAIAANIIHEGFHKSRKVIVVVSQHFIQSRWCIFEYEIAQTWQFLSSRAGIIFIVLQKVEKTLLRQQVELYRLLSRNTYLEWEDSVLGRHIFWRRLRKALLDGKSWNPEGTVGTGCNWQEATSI
Target sequence (Q99836 whole entry, looked up): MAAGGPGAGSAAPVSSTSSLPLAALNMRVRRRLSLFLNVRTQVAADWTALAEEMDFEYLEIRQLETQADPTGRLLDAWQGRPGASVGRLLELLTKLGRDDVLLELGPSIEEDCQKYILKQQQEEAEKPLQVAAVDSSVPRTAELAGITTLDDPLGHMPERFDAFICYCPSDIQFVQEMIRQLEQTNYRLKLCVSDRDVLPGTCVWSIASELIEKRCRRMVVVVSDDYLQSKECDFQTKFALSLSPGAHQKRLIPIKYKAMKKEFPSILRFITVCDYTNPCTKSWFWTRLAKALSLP
ABHD5-PLIN5 inh = blocks binding of human ABHD5 to perilipin-5; Split G. princeps luciferase complementation, luminescence, 4 h; inhibition, % at 4 µM; actives 0.78% (n = 360,000); AID 602281;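 active = inhibition above the mean inhibition across every tested compound plus 3 SD, cut at about 22% in these data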;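 note: 0% = DMSO only wells and the 100% control is not disclosed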
CRFR2-BP antag = blocks CRF-induced signaling of the CRF-BP/CRF-R2 complex. HEK293 CRF-R2/CRF-BP, CRF-induced calcium fluorescence. inhibition, % at 11.8 µM. actives 0.59% (n = 350,000). AID 588475;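 active = inhibition of the ligand-induced calcium signal above about 50% at the single tested concentration, limit read from the data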
NOD2 RIPK2 PPI = inhibitors of human NOD2-RIPK2 interaction | CHO BLA complementation NOD2-RIPK2, CCF4 ratio | inhibition, % at 4.98 µM | actives 0.38% (n = 360,000) | AID 624267; in the data active = inhibition above about 21%;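 note: 0% = vehicle only and 100% = reference blocker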
TLR9-MyD88 block = blocks human TLR9 binding to MyD88; AID 504734; Q9NR96+Q99836; inhibition, % at 4.98 µM; CHO BLA complementation TLR9-MyD88, CCF4 FRET ratio; actives 0.21% (n = 340,000);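 active = inhibition above the mean over all tested compounds plus 3 SD, cut at about 21% in these data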;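 note: 0% = DMSO only wells and 100% = clavulanate BLA inhibitor control wells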
An asterisk follows results filed as active; . = not tested or not shown; ! = not confirmed by another sample. The list is not random: actives were taken first. Their share in the collection is about 2.4%.

SMILES	HTR2A ag	TLR4-MyD88 BLA	ABHD5-PLIN5 inh	CRFR2-BP antag	NOD2 RIPK2 PPI	TLR9-MyD88 block
Cc1c(O)c(CN2CCCCC2)cc2c3c(c(=O)oc12)CCC3	-1	6	-1	-1	-9	1
C(=N\n1cnnc1)/c1cn(Cc2ccccc2)c2ccccc12	-6	-5	6	-36	5	6
COc1ccc(S(=O)(=O)N/N=C(/C)c2ccc(Cl)cc2)cc1	-1	15	5	18	0	-3
CCCCCCCC[n+]1cccc(C(=O)N(CC)CC)c1	3	1	1	1	-12	4
N#Cc1cccc(NCC(=O)Nc2ccc3c(c2)OCCO3)c1	1	3	3	80*	-1	2
Cc1ccc(S(=O)(=O)c2nnn3c2nc(N2CCCCC2)c2ccccc23)cc1	-2	-12	-1	51*	2	0
COc1cccc(C2CC(c3cccs3)=NN2C(=O)c2ccco2)c1O (stereo not drawn)	-2	.	-5	67*	-1	0
Cc1ccc(C(=O)N2c3ccccc3N(Cc3ccccc3)C(=O)C2(C)C)cc1	-3	-1	-3	52*	-19	-10
Cc1nn(-c2ccccc2)c(C)c1/C=N/n1c(-c2ccccc2Br)n[nH]c1=S	-2	.	-16	71*	0	-4
O=S1(=O)CC(N2CCC(c3ccccc3)CC2)CN1Cc1ccc(F)cc1 (stereo not drawn)	-2	.	0	.	6	.
CC(C)C1Nc2c(O)cc(Cl)c([N+](=O)[O-])c2C2C=CCC21 (stereo not drawn)	-1	-4	6	59*	-6	2
O=C(NC(=S)Nc1cccc(NC(=S)NC(=O)c2ccccc2)c1)c1ccccc1	-6	.	-22	-2	-2	8
Cc1ccc(NC(=S)NCc2ccccn2)cc1	4	-4	-4	74*	7	-1
Cc1ccc(-n2c(CCC(=O)O)ccc2-c2cccs2)cc1	-3	-9	18	4	-6	-10
Cc1ccc(NC(=O)Cn2ncn3c(cc4ccccc43)c2=O)cc1F	1	.	-5	60*	9	6
c1ccc(CNc2c(C3CCNCC3)nc3scc(-c4ccccc4)n23)cc1	5	.	-5	.	-9	.
CCOC(=O)c1nnc(-c2ccccc2)nc1N1CC(C)OC(C)C1 (stereo not drawn)	5	2	-3	56*	6	-11
CC(=O)C1=C(C)NC(=S)NC1c1cc([N+](=O)[O-])ccc1O (stereo not drawn)	1	.	0	100*	6	-1
CCOc1ccc(NC(=S)Nc2ccc3nsnc3c2)cc1	0	20	-29	-24	3	-4
Cc1ccn(CCC(=O)N2CCCC(N3CCN(c4ccccc4C)CC3)C2)n1 (stereo not drawn)	-5	.	11	-3	0	-8
Cc1nc2c(C#N)c(-c3ccc(Cl)cc3)ccn2n1	5	10	2	4	-1	-4
CC(C)(C)NC(=O)C1C(c2ccc(C(F)(F)F)cc2)=Nc2ccccc2N1C(=O)c1cccc(C(F)(F)F)c1 (stereo not drawn)	-5	.	-6	.	-8	.
CC1=C(C)/C(=N\OS(=O)(=O)c2ccccc2)C=CC1=O	3	-9	62*	-15	76*	19
Cc1cc(C)c2c(c1)C(=O)/C(=C/c1ccc(C(=O)O)cc1)CC2	0	.	14	11	-8	-2
COc1ccc(C(=O)COC(=O)c2cccnc2SC)cc1	4	-11	-1	78*	-5	-15
SMILES	HTR2A ag	TLR4-MyD88 BLA	ABHD5-PLIN5 inh	CRFR2-BP antag	NOD2 RIPK2 PPI	TLR9-MyD88 block
CN(Cc1ccc([N+](=O)[O-])cc1)c1ccccc1	8	.	0	55*	2	0
CC1(C(=O)N2CCCCC2)CCN1C(=O)c1ccccc1CCc1ccccc1 (stereo not drawn)	-5	.	-1	.	6	.
CCOc1ccc2c(c1)/C(=N/N1C(=O)c3ccccc3C1=O)C(=O)N2	3	4	-5	105*	1	-4
COc1ccc(NS(=O)(=O)c2ccc(N3CCOCC3)c(NC(=O)C(C)C)c2)cc1	2	-7	-3	100*	2	15
N/C(=N\OCC(=O)Nc1ccccc1)c1nonc1N	4	1	6	69*	-4	-12
O=C(NCC(=O)N1CCN(S(=O)(=O)c2ccc3c(c2)OCCO3)CC1)c1ccccc1Cl	1	.	-3	-12	9	-2
COC(=O)C[C@H]1C=C[C@H](NS(=O)(=O)c2cn(C)cn2)[C@@H](CO)O1	-2	.	-12	.	-16	.
C#CCSc1nc(C)cc(C(=O)OCC)c1C#N	12	.	-5	82*	-1	-14
COc1ccccc1C1NC(=O)NC(C)=C1C(=O)OC1CCCCC1 (stereo not drawn)	15*	-3	-5	0	-11	0
Cc1ccc(-n2nc3c(c2NC(=O)c2ccc(OC(C)C)cc2)CS(=O)C3)cc1 (stereo not drawn)	-4	5	-2	68*	-5	2
COc1ccc(C(NC(=O)C2CCN(CCOc3ccc(Cl)cc3)CC2)c2cccs2)cc1 (stereo not drawn)	2	.	2	.	-3	.
CC(Oc1cccc(Cl)c1)C(=O)NNC(=O)c1cccnc1 (stereo not drawn)	-3	.	0	68*	-1	-2
C(=C\c1ccccc1)/CSc1nnc(-c2ccccc2)n1Cc1ccco1	-6	14	11	62*	9	9
CC1(C(=O)NCc2cccs2)Cc2c(-c3ccc(C(N)=O)cc3)ccnc2O1 (stereo not drawn)	3	.	1	.	7	.
O=C(C=Cc1cccs1)c1cccs1	11	.	8	-13	-6	-4
COC(=O)C1C(c2ccccc2)C(C(=O)OCc2ccco2)C1c1ccccc1 (stereo not drawn)	-17	18	2	59*	-10	-2
ON=C1c2ccccc2-c2ccc(O)cc21	-1	.	2	14	-3	-4
CC(c1ccco1)N(C(=O)c1ccccc1NS(=O)(=O)c1ccc(Cl)c([N+](=O)[O-])c1)c1ccccn1 (stereo not drawn)	8	13	5	52*	13	-6
COc1ccc(NC(=O)CCCC2CCCCC2)cc1S(=O)(=O)N1CCCCC1	0	1	0	64*	-1	11
Cc1c(C(=O)NCc2cccc([N+](=O)[O-])c2)sc(=O)n1Cc1ccc(C(C)C)cc1	-5	.	-13	.	1	.
